# High-throughput results (PubChem BioAssay)
# Rows were chosen to be rich in hits. Some 2% of all compounds tested hit in one or more screens of this group.
# APOBEC3G inh: APOBEC3G DNA deaminase inhibitors, primary screen, biochemical, fluorescence, single-stranded DNA substrate, uHTS | inhibition, % at 20 µM | 330,000 tested, 0.28% active | AID 493012, 2011 | recombinant A3G, ssDNA deamination FAM/TAMRA fluorescence;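 active means inhibition of at least 40% at 20 µM, with no more than 30% in the related APOBEC3A deaminase screen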;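 further: plate controls were DMSO wells with A3G for no effect and wells lacking A3G enzyme for full effect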
# Target sequence (Q9HC16 whole entry, looked up): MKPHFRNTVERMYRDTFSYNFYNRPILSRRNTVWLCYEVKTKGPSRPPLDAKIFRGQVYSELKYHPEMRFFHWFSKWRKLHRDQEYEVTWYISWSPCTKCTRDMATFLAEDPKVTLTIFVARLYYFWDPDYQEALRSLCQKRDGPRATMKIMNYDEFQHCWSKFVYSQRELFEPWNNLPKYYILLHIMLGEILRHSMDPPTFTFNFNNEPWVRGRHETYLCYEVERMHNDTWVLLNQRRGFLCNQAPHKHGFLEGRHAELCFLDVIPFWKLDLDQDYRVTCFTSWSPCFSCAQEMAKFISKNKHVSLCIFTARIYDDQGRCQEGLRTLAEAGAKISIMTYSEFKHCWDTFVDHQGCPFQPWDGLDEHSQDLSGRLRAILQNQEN
# A3A deaminase: APOBEC3A ssDNA deaminase inhibitors, primary screen, selectivity assay for APOBEC3G inhibitor project, biochemical, FAM/TAMRA oligo cleavage fluorescence. inhibition, % at 20 µM. recombinant A3A, FAM/TAMRA ssDNA deamination fluorescence. DNA dC->dU-editing enzyme APOBEC-3A (Homo sapiens), P31941. AID 493011, 2011. 330,000 tested, 0.41% active;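 active means at least 40% inhibition at 20 µM here, with at most 30% in a related deaminase screen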;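 further: plate controls were A3A with DMSO for no effect and wells lacking A3A enzyme for full effect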
# Target sequence (P31941 whole entry, looked up): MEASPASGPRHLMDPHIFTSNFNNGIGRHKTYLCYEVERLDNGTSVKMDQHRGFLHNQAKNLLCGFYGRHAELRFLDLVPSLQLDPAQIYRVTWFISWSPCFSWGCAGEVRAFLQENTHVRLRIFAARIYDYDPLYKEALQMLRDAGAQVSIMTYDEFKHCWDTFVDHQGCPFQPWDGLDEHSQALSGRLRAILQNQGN
# Neddylation inh: inhibitors of cullin neddylation, primary screen, biochemical, TR-FRET, uHTS, NAE and Ubc12; NEDD8-conjugating enzyme Ubc12 (Homo sapiens) + NEDD8-activating enzyme E1 regulatory …; inhibition, % at 25 µM; 360,000 tested, 0.58% active; in the data active means inhibition above about 36%
# GC-A act: GC-A stimulated cGMP production enhancers – HEK293 GC-A cells, cGMP TR-FRET, EC30 ANP, primary screen | Atrial natriuretic peptide receptor 1 (Homo sapiens), P16066 | 0% at EC30 ANP, 100% saturating ANP | activation, % at 10 µM | 370,000 tested, 0.14% active; in the data active means activation above about 40%
# NPR2 activator: human GC-B receptor activators, primary screen, HEK293 GC-B cells, cGMP TR-FRET, EC30 CNP; AID 1920062, 2024; 0% at EC30 CNP, 100% saturating CNP; 370,000 tested, 0.11% active; Atrial natriuretic peptide receptor 2 (Homo sapiens), P20594; activation, % at 10 µM;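 active means activation at 10 µM reaching about 35% in either raw or pattern-adjusted values, limit read from the data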
# PfG6PD inh: PfG6PD enzyme inhibitors, primary screen, biochemical, fluorescence intensity, uHTS. glucose-6-phosphate dehydrogenase-6-phosphogluconolactonase (Plasmodium falciparum 3D7). PfGluPho enzyme, NADPH resazurin-diaphorase fluorescence. inhibition, % at 20 µM. 350,000 tested, 0.78% active;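 active means inhibition reaching at least a set limit at 20 µM in the primary screen, cut at about 59% in these data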;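 further: 0% = DMSO wells with substrate and 100% = DMSO wells lacking glucose-6-phosphate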
# APOBEC3G confirm: APOBEC3G deaminase inhibitor retest, confirmation, biochemical, fluorescence, single-stranded DNA substrate, single concentration | recombinant A3G ssDNA deaminase, UDG/FAM-TAMRA fluorescence | shares compounds with APOBEC3G inh | AID 493152, 2011 | inhibition, % at 20 µM | 890 tested, 72% active;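 active means inhibition reaching a set limit in any replicate at 20 µM, the limit being 80% of the first screen's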
# UDG A3G counter: E. coli UDG inhibitors, confirmation, counter-screen for APOBEC3G inhibitor project, biochemical, single concentration, fluorescence, FAM/TAMRA oligo; inhibition, % at 20 µM; UDG counterscreen; 710 tested, under 10 active; shares compounds with APOBEC3G inh;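 active means compounds giving 40% or more inhibition at 20 µM in any one of the three replicates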;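 further: plate controls were DMSO wells with UDG and oligo for no effect and DMSO wells lacking both for full effect; inhibitors lower the FAM signal released by uracil excision and alkaline cleavage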
# The depositor's hits bear a star; x = no result shown; + = active, no number.
SMILES,APOBEC3G inh,A3A deaminase,Neddylation inh,GC-A act,NPR2 activator,PfG6PD inh,APOBEC3G confirm,UDG A3G counter
O=S(=O)(/N=S1/CC=CCN1S(=O)(=O)c1ccccc1)c1ccccc1 (configuration not stated),62*,-7,1,x,x,57,75*,-3
COc1cccc(/C=N/NC(=O)c2cc3c(OC)c(OC)ccc3[nH]2)c1OC,x,x,32,-3,-6,27,x,x
O=C(Nc1ccc2c(c1)OCO2)O[C@@H]1CC[C@@]23CCCN2C(=O)CCC[C@H]3C1,x,x,x,-1,-2,x,x,x
CCSc1n[nH]c(=S)s1,52*,-6,-3,3,-2,8,59*,0
CCc1cc2cc(C)cc(C)c2[nH]c1=S,49*,2,-12,0,5,45,+,-3
CCCn1c(N2CCC(Cc3ccccc3)CC2)nc2c1c(=O)[nH]c(=O)n2C,-5,-7,6,-1,1,9,x,x
Cc1ccc(Nc2n[nH]c(=S)s2)cc1,x,x,-1,3,-2,44,x,x
COc1ccc2oc(C(=O)NCc3ccccc3CN3CCCC3)c(C)c2c1,-6,0,x,0,0,-5,x,x
COC(=O)[C@]12C[C@H](CC(=O)NCCCCc3ccccc3)C(=O)N(CCC3=CCCCC3)C1=C[C@H](COCc1ccccc1)O[C@@H]2C,x,x,x,-1,2,x,x,x
S=c1[nH]nc(-c2ccccc2)n1C1C=CCCC1 (configuration not stated),42*,-1,-2,3,7,49,79*,-2
Cc1c(O)cc2c(c1O)C(=O)CC(c1ccc(O)cc1)O2 (configuration not stated),56*,29,16,-2,-1,13,69*,x
Cc1ccc(C(=O)CSc2ccc(-c3ccccc3)nn2)cc1,74*,-3,1,-3,-1,13,16,-1
O=C(CN1CCN(c2ccc(O)cc2)CC1)Nc1ccc(SC(F)F)cc1,43*,3,3,0,10,48,6,x
Nc1n[nH]c(=S)n1-c1ccc(Cl)cc1,52*,-2,-11,5,2,43,63*,0
CN(C)c1cccc2c(S(=O)(=O)NCC3CCN(C(=O)C(=O)c4cccs4)CC3)cccc12,x,x,x,2,2,x,x,x
CC1CCC2(CCC(=O)N2CCCOC(=O)NC(C)(C)C)CC1 (configuration not stated),x,x,x,0,4,x,x,x
O=C(COCc1ccncc1)N1CCN(c2ccc(F)cc2Cl)CC1,x,x,x,-2,-2,x,x,x
COc1cc(C(=O)N2C(=O)CCC2=O)cc(OC)c1OC,57*,0,-17,-2,-3,-17,5,-1
COC1C(O)CCC2(CO2)C1C1(C)OC1CC=C(C)C (configuration not stated),x,x,x,4,2,x,x,x
C=C(C)C(=O)Nc1cccc(C2=NOC3(C2)C[C@@H](C(N)=O)N(C(=O)C2(C)CC2)C3)c1 (some centres not stated),89*,21,-34,2,0,25,94*,x
CC(/C=N/n1c(-c2ccncc2)n[nH]c1=S)=C\c1ccco1,66*,-1,13,-11,-16,32,90*,5
CCCC(=O)Nc1nc(-c2ccc(OC)cc2)cs1,-5,-5,-3,5,-7,17,x,x
O=C(CC1CCCC1)Nc1cc(S(=O)(=O)N2CCOCC2)ccc1O,57*,4,12,2,-1,57,33*,-2
CC(=O)Nc1ccc(C(/C=C/c2ccccc2)Cc2ccccc2)cc1 (configuration not stated),x,x,x,6,-1,x,x,x
O=C(CNCC(=O)Nc1ccc(F)c(F)c1F)Nc1ccc(F)c(F)c1F,-5,-3,0,2,5,-8,x,x
SMILES,APOBEC3G inh,A3A deaminase,Neddylation inh,GC-A act,NPR2 activator,PfG6PD inh,APOBEC3G confirm,UDG A3G counter
CS(=O)(=O)N(CC(=O)NCc1cccnc1)Cc1ccc(Cl)cc1,-6,0,-10,1,1,7,x,x
Cc1ccn2c(C(=O)c3ccc(Cl)cc3)cnc2c1,46*,3,-9,-1,1,14,6,x
COC(=O)CSc1nnc(-c2ccc(NS(=O)(=O)c3ccc(Cl)s3)cc2)o1,x,x,x,17,1,x,x,x
COc1ccccc1NNC(=O)C(O)(c1ccccc1)c1ccccc1,56*,1,1,1,-5,0,-2,x
CCC(Oc1ccccc1)C(=O)Nc1ccc(C)c(S(=O)(=O)N2CCOCC2)c1 (configuration not stated),81*,2,6,3,-4,6,-1,x
O=[N+]([O-])c1cnc(Sc2ccncn2)s1,38,-2,2,15,9,19,x,x
N[C@@H](C(=O)N[C@@H]1C(=O)N2C(C(=O)O)=C(Cl)CS[C@H]12)c1ccccc1,-2,-1,11,2,-1,27,x,x
O=S(=O)(Nc1ccc(O)c(NS(=O)(=O)c2ccccc2)c1)c1ccccc1,50*,2,18,0,0,5,69*,-2
Cc1c(C(=O)Nc2ccccc2)cnn1-c1ccccc1,0,0,-2,-2,2,23,x,x
C=C(C)C(=O)Nc1cccc(C2=NOC3(C2)C[C@@H](C(N)=O)N(C(=O)C(=C)C)C3)c1 (some centres not stated),88*,13,-8,4,4,17,92*,2
O=C(CSc1nnc(-c2ccccc2)n1-c1ccc(Cl)cc1)c1ccc(Cl)cc1,x,x,x,-9,-1,x,x,x
COc1ccc(C(=O)Nc2ccc(Cl)c(S(=O)(=O)Nc3ccccc3OC)c2)cc1,-5,0,16,-6,-1,11,x,x
